13 molecules from PubChem BioAssay (NCI) can be followed below.

SMILES strings stand for the structures. About 83,000 compounds went through this panel and 20% of them were active in at least one assay; those are over-represented in the sample as a whole.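 48-hour exposure, single concentration, 96-well plates; percent growth endpoint where 0 means no net growth. Active: below 10.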 A number with no mark means an inactive call. The source made the active and inactive calls.

This assay has as its system HL-60(TB) leukemia. Kind of assay: NCI-60 one-dose screen, 48 h (100 = growth as untreated, 0 = no growth, -100 = all killed). To be noted: 10 µM unless noted.
Take `CCOC(=O)c1c(C)oc2ncnc(Nc3ccc(NC(=O)Nc4ccc(CC)cc4)cc3)c12`: the growth is 103%.
As to `CN1CCc2c(sc3nc4n(-c5ccc(Cl)cc5)c(=O)[nH]n4c(=O)c23)C1`, the growth was 89.3%.
For `COc1ccc(OC)c(/C=C2\Oc3cc(O)ccc3C2=O)c1` the value was 95.7%; for `c1cc(C2=N[C@@H]3c4ccccc4C[C@@H]3O2)nc(C2=N[C@@H]3c4ccccc4C[C@@H]3O2)c1`, 105%.
Take `O=C(O)c1cn(C2CC2)c2cc(N3CCN(C(=O)N/N=C/c4ccccc4)CC3)c(F)cc2c1=O`: the growth is 100%.
Take `Oc1ccccc1/C=N/NC(=S)NC1CC2C=CC1C2` (stereo not drawn): the growth is 58.3%.
Then `Nn1c(-c2ccc(Cl)cc2)nc2c(-c3ccc(Cl)cc3)nc3ccc(Cl)cc3c2c1=O`, with 43.4%; and `C#CCOc1cccc(Nc2c(Cl)c(CCl)nc3ccc(Oc4ccccc4)cc23)c1`, with 41.4%.
Then `Cn1ccnc1C(=O)/C=C/c1ccc(CC(=O)Nc2cc(C(F)(F)F)cc(C(F)(F)F)c2)cc1`, with 16.1%; and `Cc1cc(C(=O)Nc2cc(Nc3ncccc3-c3ncnc4nc[nH]c34)ccc2F)cc(C(C)(C)C#N)c1`, with 26.4%.
For `O=C(Nc1ccc(F)cc1)Nc1ccc(CCO)cc1`, the growth is 101%.
In the case of `O=C1/C(=N\c2cc(=O)[nH]n2S(=O)(=O)c2ccccc2)Nc2ccccc21`, the growth was 102%.
Take `CCCCCCCCCCCCCCCCNCCC[C@@H](C)[C@H]1CC[C@H]2[C@@H]3[C@H](OCCCN)C[C@@H]4C[C@H](OCCCN)CC[C@]4(C)[C@H]3C[C@H](OCCCN)[C@]12C`: the growth is 4.5% (active).
